Our source for the growth inhibition values is PubChem BioAssay (NCI).

The nature of the assay: NCI Yeast Anticancer Drug Screen. Data for the mec2-1 strain (AID 157). As to conditions: S. cerevisiae mec2-1 strain, active compounds read high. How it is done:
Growth inhibition of yeast strains with defined genetic alterations is measured as a screen for potential anti-cancer activity. Selected strains with alterations in DNA damage repair or cell cycle control were exposed to compounds and growth inhibition was measured relative to vehicle treated controls. The strain used in this assay is mec2-1

Where [1] appears, read: at 5.0 µM (retest, dose inferred, filed as 0.5).
Setting [2] is: at 50.0 µM (retest, dose inferred, filed as 5.0).

Several values for one entry are separate records, joined by “and”; a condition that tells them apart may be missing. Identical values can stand only once. This is part of a sample that, as a whole, favours compounds with a hit. Of some 79,000 tested, about 15% had one in any assay. Values without a mark were called inactive. Activity calls are given as the source filed them. No stated cut-off is given here; in the data, active means growth inhibition above about 70%; inactive means the rest.

Consider `O=C(NCC1(O)N=C(c2ccc(F)cc2)c2ccsc2-n2cccc21)c1ccc(Cl)cc1Cl` (stereo unspecified), for which the growth inhibition runs as follows: under setting [1], -2%; under setting [2], 44%; (at 50.0 µM) 95.5% (active).

On to `CC1(C)N=C(N)N=C(N)N1c1ccc(OCCCCNC(=O)Nc2ccc(S(=O)(=O)F)cc2)c(Cl)c1`, for which the growth inhibition was -2% under setting [1], 97% (active) under setting [2] and 99.3% (active) (at 50.0 µM).

For the compound `CCOC(=O)C(c1ccsc1)P(=O)(OCC)OCC` (stereo unspecified), the growth inhibition is -21% under setting [1], 74% (active) under setting [2] and 66.7% (at 50.0 µM).

For the compound `C[n+]1c(/C=C/c2ccc(O)c3ccccc23)[se]c2ccccc21`, the growth inhibition by setting is: under setting [1], -13%; under setting [2], 40%; (at 50.0 µM) 47.4%.

As for `Cc1ccc(NCc2ccccc2)cc1[As](=O)(O)O`, the growth inhibition by setting is: under setting [1], -2%; under setting [2], 96% (active); (at 50.0 µM) 12.9%.

As for `O=S(=O)(CCBr)CCBr`, the growth inhibition under setting [1] was 43%, the growth inhibition under setting [2] is 56% and the growth inhibition (at 50.0 µM) is 84.2% (active).

In the case of `C[C@H]1CC[C@@]2(NC1)O[C@H]1C[C@H]3[C@@H]4CC[C@H]5C[C@@H](O)CC[C@]5(C)[C@H]4CC[C@]3(C)[C@H]1[C@@H]2C`, the growth inhibition by setting is: under setting [1], 27%; under setting [2], 98% (active); (at 50.0 µM) 93.8% (active).

On to `COC1CC(C)C(OC)C2=CC(=O)C=C(NC(=O)/C(C)=C/C=C\C(C)C(OC(N)=O)/C(C)=C\C(C)C1OC)C2=O` (stereo unspecified), for which the growth inhibition was 97% (active) under setting [1], 99% (active) under setting [2] and 93% (active) (at 50.0 µM).

Consider `CC(=O)[O][Hg][c]1c(C)c(C)cc(C)c1C`, for which the growth inhibition under setting [1] is 100% (active), the growth inhibition under setting [2] was 98% (active) and the growth inhibition (at 50.0 µM) was 91.2% (active).

On to `CCSc1nc(=[N+]2CCCC2)ss1`, for which the growth inhibition under setting [1] was 25%, the growth inhibition under setting [2] is 100% (active) and the growth inhibition (at 50.0 µM) is 97.5% (active).

`[C-]#[O+].[C-]#[O+].[CH3][Sn]([CH3])[c]1ccccc1.[Fe+5].[c-]1[c-][c-][cH-][c-]1`: the growth inhibition is 4% under setting [1], 87% (active) under setting [2] and 98% (active) (at 50.0 µM).

Turning to `Cc1nn[n-]n1.N.N.N.N.N.[Cl-].[Co+3]`, the growth inhibition (at 50.0 µM) was 6.3%.

Consider `COC(=O)C(Cl)CCl` (stereo unspecified), for which, for the setting “at 50.0 µM”, the growth inhibition is 15.3% and 6.15%.

As for `CCOC(=O)C1C(=O)C(=O)N2CCc3c([nH]c4ccccc34)C12` (stereo unspecified), for the setting “at 50.0 µM”, the growth inhibition is 7.55%.

As for `OCCCCO`, where the note is “at 50.0 µM”, the growth inhibition is -1.7%.

For `C=C[CH2][Sn]([CH3])([CH3])[CH2]C=C`, the growth inhibition (at 50.0 µM) is 4.35%.

Turning to `NC(CCP(=O)(O)O)C(=O)O` (stereo unspecified), where the note is “at 50.0 µM”, the growth inhibition is -3.5% and -15.6%.

Consider `CCOC(=O)C(C)Br` (stereo unspecified), for which the growth inhibition (at 50.0 µM) was 5.3%.

Turning to `CCN(CC)CCN1C(=O)NC(=O)C(CC)(c2ccccc2)C1=O` (stereo unspecified), the growth inhibition (at 50.0 µM) was 9.4%.
